Active and inactive are the calls of the source.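 The calls were made as follows, unless noted: active = normalized viability below 100% at a tested concentration; inactive = the rest.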
Experiments:
[1] = viability loss with induced miR-34 in A549 – imaging, A549 dox-inducible miR-34, nuclei and caspase counts, primary screen (AID 1347080;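 active = compounds whose cell count with miR-34 switched on is under 0.7 times the count with it off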); conditions: A549 miR-34 inducible, Hoechst nuclei count, 48 h
[2] = MELAS cybrid and Rieske KO viability enhancers – cell-based, MELAS cybrids, Rieske KO mouse fibroblasts, CellTiter-Glo, primary screen (AID 1508586;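 active = mean z-score across replicates of 1.96 or higher in either the MELAS or the Rieske mutant cell line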;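 also: z relative to plate mean and SD of compound and empty wells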); conditions: low glucose
[3] = drug combination growth inhibition, ovarian cancer – cell-based, oncology-focused library, rucaparib conditional, profiling panel (AID 1508598); conditions: patient-derived ovarian cancer cells, CellTiter-Glo viability, 144 h, stronger effect = lower value
[4] = stronger effect = lower value, cell number ratio, induced over uninduced
[5] = measured here: relative caspase fold change +Dox/-Dox
[6] = measured here: total cells with miR-34 induction, stronger effect = lower value
[7] = measured here: total cells without miR-34 induction
[8] = MELAS cybrid survival, CellTiter-Glo 48 h, stronger effect = higher value
[9] = Rieske KO mouse fibroblast survival, CellTiter-Glo 72 h
[10] = at 0.000305 µM, OCI-C5x cells, with rucaparib 10 µM, 100% = cells with rucaparib alone
[11] = at 0.000305 µM, OCI-C5x cells, without rucaparib
[12] = at 0.000305 µM, OCI-P5x cells, with rucaparib 20 µM, 100% = cells with rucaparib alone
[13] = at 0.000305 µM, OCI-P5x cells, without rucaparib
[14] = at 0.00122 µM, OCI-C5x cells, with rucaparib 10 µM, 100% = cells with rucaparib alone
[15] = at 0.00122 µM, OCI-C5x cells, without rucaparib
[16] = at 0.00122 µM, OCI-P5x cells, with rucaparib 20 µM, 100% = cells with rucaparib alone
[17] = at 0.00122 µM, OCI-P5x cells, without rucaparib
[18] = at 0.00488 µM, OCI-C5x cells, with rucaparib 10 µM, 100% = cells with rucaparib alone
[19] = at 0.00488 µM, OCI-C5x cells, without rucaparib
[20] = at 0.00488 µM, OCI-P5x cells, with rucaparib 20 µM, 100% = cells with rucaparib alone
[21] = at 0.00488 µM, OCI-P5x cells, without rucaparib
[22] = at 0.0195 µM, OCI-C5x cells, with rucaparib 10 µM, 100% = cells with rucaparib alone
[23] = at 0.0195 µM, OCI-C5x cells, without rucaparib
[24] = at 0.0195 µM, OCI-P5x cells, with rucaparib 20 µM, 100% = cells with rucaparib alone
[25] = at 0.0195 µM, OCI-P5x cells, without rucaparib
[26] = at 0.0781 µM, OCI-C5x cells, with rucaparib 10 µM, 100% = cells with rucaparib alone
[27] = at 0.0781 µM, OCI-C5x cells, without rucaparib
[28] = at 0.0781 µM, OCI-P5x cells, with rucaparib 20 µM, 100% = cells with rucaparib alone
[29] = at 0.0781 µM, OCI-P5x cells, without rucaparib
[30] = at 0.313 µM, OCI-C5x cells, with rucaparib 10 µM, 100% = cells with rucaparib alone
[31] = at 0.313 µM, OCI-C5x cells, without rucaparib
[32] = at 0.313 µM, OCI-P5x cells, with rucaparib 20 µM, 100% = cells with rucaparib alone
[33] = at 0.313 µM, OCI-P5x cells, without rucaparib
[34] = at 1.25 µM, OCI-C5x cells, with rucaparib 10 µM, 100% = cells with rucaparib alone
[35] = at 1.25 µM, OCI-C5x cells, without rucaparib
[36] = at 1.25 µM, OCI-P5x cells, with rucaparib 20 µM, 100% = cells with rucaparib alone
[37] = at 1.25 µM, OCI-P5x cells, without rucaparib
[38] = at 5 µM, OCI-C5x cells, with rucaparib 10 µM, 100% = cells with rucaparib alone
[39] = at 5 µM, OCI-C5x cells, without rucaparib
[40] = at 5 µM, OCI-P5x cells, with rucaparib 20 µM, 100% = cells with rucaparib alone
[41] = at 5 µM, OCI-P5x cells, without rucaparib

C[C@]12CC[C@H]3c4ccc(O)cc4CC[C@H]3[C@@H]1CCC2=O
1.15: fold change [1, 5]
7600: cell count [1, 6]
active: viability [3, 20] 99.5% | viability [3, 24] 96.5% | viability [3, 25] 96.2% | viability [3, 27] 99.8% | viability [3, 28] 96.1% | viability [3, 29] 66% | viability [3, 30] 81.6% | viability [3, 31] 57.7% | viability [3, 32] 80.9% | viability [3, 33] 42.9% | viability [3, 34] 78% | viability [3, 35] 63.5% | viability [3, 36] 65% | viability [3, 37] 29.9% | viability [3, 38] 36.6% | viability [3, 39] 23.7% | viability [3, 40] 43.7% | viability [3, 41] 13.5%
8340: cell count [1, 7]
inactive: fold change [1, 4] 0.911 | z-score [2, 8] -0.223 | viability [3, 10] 108% | viability [3, 11] 116% | viability [3, 12] 102% | viability [3, 13] 111% | viability [3, 14] 112% | viability [3, 15] 117% | viability [3, 16] 101% | viability [3, 17] 106% | viability [3, 18] 115% | viability [3, 19] 120% | viability [3, 21] 100% | viability [3, 22] 114% | viability [3, 23] 108% | viability [3, 26] 115%
0.742: z-score [2, 9]

CCOC(=O)c1cnc2ccc(-c3cncc(NS(=O)(=O)c4ccccc4)c3)cn12
0.8: z-score [2, 9]
0.323: fold change [1, 5]
active: viability [3, 11] 99.1% | viability [3, 13] 99.9% | viability [3, 17] 95.7% | viability [3, 21] 94.6% | viability [3, 25] 94.3% | viability [3, 26] 91.1% | viability [3, 27] 74.3% | viability [3, 28] 88.7% | viability [3, 29] 48.1% | viability [3, 30] 69.7% | viability [3, 31] 46.2% | viability [3, 32] 66.1% | viability [3, 33] 23.4% | viability [3, 34] 52.2% | viability [3, 35] 37% | viability [3, 36] 46.2% | viability [3, 37] 13.9% | viability [3, 38] 4.93% | viability [3, 39] 22.5% | viability [3, 40] 14.6% | viability [3, 41] 8.51%
1650: cell count [1, 6]
inactive: fold change [1, 4] 0.888 | z-score [2, 8] 0.296 | viability [3, 10] 115% | viability [3, 12] 102% | viability [3, 14] 121% | viability [3, 15] 102% | viability [3, 16] 101% | viability [3, 18] 129% | viability [3, 19] 105% | viability [3, 20] 107% | viability [3, 22] 122% | viability [3, 23] 112% | viability [3, 24] 102%
1860: cell count [1, 7]

COc1ccc(C2CC(=O)c3c(O)cc(O)cc3O2)cc1O (stereo not drawn)
0.0902: z-score [2, 9]
inactive: fold change [1, 4] 0.926 | z-score [2, 8] -0.233
9730: cell count [1, 7]
0.807: fold change [1, 5]
9010: cell count [1, 6]

CC(C)NCCCn1c(Sc2cc3c(cc2I)OCO3)nc2c(N)ncnc21
2430: cell count [1, 7]
2580: cell count [1, 6]
active: z-score [2, 8] 3.04 | viability [3, 12] 95.1% | viability [3, 13] 94.7% | viability [3, 17] 94.3% | viability [3, 20] 99.8% | viability [3, 21] 98.3% | viability [3, 25] 97.9% | viability [3, 31] 60.7% | viability [3, 32] 15.7% | viability [3, 33] 9.78% | viability [3, 34] 77.5% | viability [3, 35] 33.9% | viability [3, 36] 17.3% | viability [3, 37] 8.78% | viability [3, 38] 15.7% | viability [3, 39] 9.3% | viability [3, 40] 7.34% | viability [3, 41] 6.28%
-0.929: z-score [2, 9]
inactive: fold change [1, 4] 1.06 | viability [3, 10] 125% | viability [3, 11] 112% | viability [3, 14] 129% | viability [3, 15] 108% | viability [3, 16] 102% | viability [3, 18] 119% | viability [3, 19] 107% | viability [3, 22] 126% | viability [3, 23] 122% | viability [3, 24] 101% | viability [3, 26] 139% | viability [3, 27] 127% | viability [3, 28] 105% | viability [3, 29] 107% | viability [3, 30] 143%
0.435: fold change [1, 5]

Cc1cc(C)c(-c2csc(NC(=O)c3ccccc3)n2)c(C)c1
active: viability [3, 10] 97.8% | viability [3, 13] 97.3% | viability [3, 15] 97.2% | viability [3, 23] 96.2% | viability [3, 37] 100% | viability [3, 38] 99.6% | viability [3, 40] 86.6% | viability [3, 41] 95.6%
0.994: z-score [2, 9]
3610: cell count [1, 6]
4340: cell count [1, 7]
0.759: fold change [1, 5]
inactive: fold change [1, 4] 0.83 | z-score [2, 8] -0.374 | viability [3, 11] 101% | viability [3, 12] 104% | viability [3, 14] 113% | viability [3, 16] 101% | viability [3, 17] 104% | viability [3, 18] 108% | viability [3, 19] 107% | viability [3, 20] 103% | viability [3, 21] 104% | viability [3, 22] 104% | viability [3, 24] 103% | viability [3, 25] 105% | viability [3, 26] 111% | viability [3, 27] 105% | viability [3, 28] 105% | viability [3, 29] 102% | viability [3, 30] 111% | viability [3, 31] 103% | viability [3, 32] 104% | viability [3, 33] 101% | viability [3, 34] 113% | viability [3, 35] 104% | viability [3, 36] 103% | viability [3, 39] 113%
